Reference: the OligoGym collection

Molecular target: CXorf56
Test: pooled miR-30 sensor sort-seq; sequence = guide strand
Conditions: shRNA

Sequence | sensor-assay potency score (higher = more potent)
ATATGAGTCAGCAACTTCCCTA | -0.79
TTTCTCTAACTGGCAGTCCAGC | -1.26
TACTGCTCCATCCACAATGAAG | -1.81
TTGCCCATGTCTTTGGTCCGTT | -0.538
TTTCTGAGTATATATGTTCGTT | -0.396

Molecular target: CYB5D1
Test: as above
Conditions: shRNA

Sequence | sensor-assay potency score (higher = more potent)
TTTGGATCAAACCAGTGGCTGA | -1.34
TATTCCTGTGCCAATGACGTTA | -0.429
TTAATGATGCGGATGCTCCGGG | -0.0268
TACGTCTTGAGTCTACACGAGT | -1.09
TGAAGTACAGAAGTATTGCAGG | -0.202
TACTGAGATAGTCAAATTCTTC | -1.34
TACAGAAGTATTGCAGGTGTGT | 0.111
TACTTGATCTTCTTGTATCATT | -1.02
TTGAAGTACAGAAGTATTGCAG | 0.794
TAGCGGTGTAGGATTTCCCATA | -1.38
